# The full ranking holds about 33,000 sequences; the median of “E-score (-0.5 to 0.5)” is about -0.016, and the highest 2% start at about 0.3. Shown is part of a subset that was picked to be rich in the highest values.
# Molecular target: T1, Yer184c (UniProt P39961)
# T1 sequence: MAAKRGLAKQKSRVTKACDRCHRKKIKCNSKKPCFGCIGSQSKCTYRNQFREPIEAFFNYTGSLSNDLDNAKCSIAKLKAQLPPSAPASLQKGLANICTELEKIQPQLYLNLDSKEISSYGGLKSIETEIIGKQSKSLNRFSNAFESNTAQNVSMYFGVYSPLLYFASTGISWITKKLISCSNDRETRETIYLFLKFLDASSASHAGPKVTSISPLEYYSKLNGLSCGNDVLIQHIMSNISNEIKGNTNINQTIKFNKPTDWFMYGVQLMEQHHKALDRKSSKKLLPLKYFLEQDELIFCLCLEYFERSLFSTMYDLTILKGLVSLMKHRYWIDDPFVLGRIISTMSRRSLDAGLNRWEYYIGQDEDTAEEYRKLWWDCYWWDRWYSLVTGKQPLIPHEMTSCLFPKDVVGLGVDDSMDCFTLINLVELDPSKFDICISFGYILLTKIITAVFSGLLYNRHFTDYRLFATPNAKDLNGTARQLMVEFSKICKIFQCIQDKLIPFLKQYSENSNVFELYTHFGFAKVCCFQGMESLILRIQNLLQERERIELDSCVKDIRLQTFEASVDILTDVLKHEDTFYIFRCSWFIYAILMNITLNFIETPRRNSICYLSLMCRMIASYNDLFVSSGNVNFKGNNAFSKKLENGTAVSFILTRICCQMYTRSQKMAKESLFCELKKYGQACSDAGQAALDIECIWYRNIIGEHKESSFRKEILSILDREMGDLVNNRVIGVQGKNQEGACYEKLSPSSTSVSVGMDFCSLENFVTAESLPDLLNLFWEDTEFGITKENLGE
# Assay: PBM E-score (8-mer binding enrichment) (E-score (-0.5 to 0.5)); higher = stronger / more preferred TF binding
# Conditions: protein concentration: 100 nM; construct: GST-full length
# Procedure: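 Universal 'all 10-mer' protein binding microarrays (Agilent AMADID 015681) probed with GST-tagged S. cerevisiae TFs (full-length or DBD) made by in vitro transcription/translation (PURExpress), about 100-200 nM. Bound TF was detected with fluorescent anti-GST. Each ungapped 8-mer (which stands for itself and its reverse complement) is scored by the PBM enrichment score (E-score), a modified Wilcoxon-Mann-Whitney statistic from -0.5 to +0.5, computed with the Universal PBM Analysis Suite. Scale: above 0.35 generally sequence-specific binding.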
row,Sequence,PBM E-score
1,GATTCGGA,0.329
2,ATAACAAT,0.115
3,CCGTCCAA,-0.024
4,GGTCTATA,-0.16
5,ACAGCCCA,-0.0828
6,CGATTTCC,0.214
7,CAGCCTCG,-0.0314
8,GTTCGGAA,0.402
9,CTCATTAA,0.067
10,GGTTCCGA,0.278
11,ACAACGGA,0.314
12,ATTGTTTG,0.137
13,CATCAATG,-0.0256
14,GTGAATCA,-0.0703
15,ACAGCGGC,-0.0827
16,CCTCTTCA,-0.18
17,GACGAAGA,0.0167
18,CTCGGCAG,0.31
19,GACCGGCC,0.203
20,CACGGAAA,0.345
21,GTCGGAAA,0.318
22,AGCCGCGA,0.133
23,CACCCGGC,0.15
24,AATATCCA,0.17
25,CCTATACG,-0.267

row,Sequence,PBM E-score
1,CAGGAAAC,0.117
2,CGGATACG,0.247
3,AAGAAATA,0.163
4,AGTCGTGG,-0.191
5,CCCCAGGA,-0.372
6,ATTTTAAC,0.028
7,AAGTTCCG,0.307
8,GCGGATCA,0.105
9,AGGGAAGA,-0.12
10,CAGGGAAA,0.0066
11,CCGGTAAA,0.321
12,GTGTGGGA,-0.0509
13,CTGCGGGA,-0.0974
14,GCGCCAAA,-0.00708
15,TCGTACCA,0.099
16,CTTGCCGA,0.22
17,TAGATGGA,-0.162
18,GGCCGAAA,0.398
19,CACTCCGG,0.306
20,ATATCCTA,-0.0362
21,CCACCGGG,-0.00255
22,ATAGAACA,-0.0179
23,ATCGGTCC,0.0402
24,AATTTCCG,0.406
25,AAGTCCCC,-0.18

row,Sequence,PBM E-score
1,GCTCGGTA,0.129
2,CAGGAACA,-0.0366
3,GTGGCCAC,-0.0584
4,ACGCTTCC,0.0165
5,GACGCATA,0.0516
6,ACATTAAG,0.132
7,ATCCGGCC,0.358
8,TGCCGTAA,0.0109
9,CATCGGCC,0.115
10,CCGGGGAA,0.267
11,CTGGCTAC,-0.13
12,AATATATT,0.38
13,ACTTCCGG,0.335
14,AGTCTTGG,-0.0577
15,GCTGTGCC,-0.0243
16,TACGGAAA,0.362
17,AGGCTTCA,-0.108
18,GCGCTTTA,0.0325
19,CGGAGCGC,0.107
20,ATGCCGAC,0.243
21,AACGAAGT,-0.0531
22,ACAGCTAA,-0.0181
23,CACTCCGC,-0.0284
24,CCTGAGTC,-0.0246
25,GCGGGATA,0.0399

row,Sequence,PBM E-score
1,ACGGCTGA,0.0623
2,CCGGACAG,0.324
3,CGGTGCGA,0.00174
4,ACTCCGAG,0.233
5,AGGGGCAT,-0.358
6,GGTTACAA,0.23
7,ATCCGGGC,0.363
8,GTAAGCGA,0.00236
9,ATACGGAC,0.117
10,ATTTATCG,0.103
11,GAGCCGTA,0.307
12,ATACGGAT,0.196
13,AGGATAAC,-0.197
14,CGGGCTTC,0.169
15,ACCCGGCC,0.255
16,AGCTTAAT,0.201
17,AAATTGAT,0.159
18,ACTGGGTC,-0.271
19,ATGCCGAG,0.346
20,CCGGGCCC,0.262
21,CAGAAGGA,-0.224
22,GCCGTAAA,0.339
23,CTCGGACA,0.306
24,AATATCAT,0.142
25,AGAGTGAG,-0.128

row,Sequence,PBM E-score
1,CACCGGCG,0.238
2,AGAACAGA,0.0872
3,CGGAGTAA,0.313
4,CATTCCGC,-0.0761
5,GACGGCAA,0.148
6,AGTGAGAA,0.118
7,AGTTCCTG,-0.18
8,ACTCGGAT,0.268
9,AAACGAGG,-0.124
10,CCGAATAA,0.346
11,GAAGTAGC,-0.00548
12,ATTGTCCG,0.345
13,ACCGAAGT,0.136
14,GGGATAGA,-0.186
15,CAAGGGTA,-0.254
16,CGATAAAA,0.333
17,CCGAATCA,0.233
18,GCGCGGAA,0.138
19,ATATACAA,0.219
20,CTCGCCGA,0.193
21,GTTTAAAA,0.162
22,GACGGAAA,0.213
23,GGCCGGCA,0.415
24,TCATTAAA,0.343
25,CCTAAAGG,-0.122

row,Sequence,PBM E-score
1,ACGGAAAT,0.39
2,ACCCTCCC,0.0834
3,AACGGACT,0.14
4,CTCCCGGA,0.243
5,GCCAACAC,0.0745
6,CCGGTAAC,0.259
7,AGTTCACG,-0.0529
8,CGATCTGC,0.0352
9,AGATTCCT,-0.215
10,AATATTCG,0.0897
11,AAACCGCC,0.147
12,GCCGCCGA,0.264
13,GTGCACAC,-0.194
14,GTTTAAAC,0.32
15,ATTCGGCG,0.282
16,CGGCCGAC,0.381
17,ACCCCGGA,0.142
18,ACCGAACG,0.235
19,ACTTTCTA,-0.0235
20,AAATGCTC,-0.0216
21,GTTCGGCA,0.368
22,AATGTTCT,0.0086
23,CGCCGACA,0.18
24,AATGTTGT,-2e-05
25,ACTTCGGG,0.0741

row,Sequence,PBM E-score
1,ACGTTGCT,-0.0994
2,GCTCGGAC,0.187
3,AATTGACA,0.0558
4,GAATCTGC,0.12
5,TATCCGCA,0.293
6,CCGGATTC,0.33
7,ATAGAGAA,0.103
8,AAGGACAA,0.0335
9,ACTTAACA,-0.00053
10,CCGAAAGG,0.166
11,CGGAGTAC,0.0421
12,GCGCCCTA,-0.135
13,CGTTTCAC,0.135
14,AGAGGGGA,-0.286
15,AACTCCGG,0.424
16,CCTCAGCC,-0.233
17,ATGTAGAA,-0.0706
18,CGCTGCAA,0.0112
19,CGGCATGA,0.313
20,AATAATAA,0.285
21,CTCTAACA,0.0218
22,CGCGGATC,0.13
